Data reported in PubChem BioAssay (NCATS).
Several values for one entry are separate records, joined by “and”; a condition that tells them apart may be missing. Identical values can stand only once.

Biological target: Glucocorticoid receptor (Homo sapiens) (UniProt P04150)
Assay: GR-GFP Redistribution (AID 450)
Settings: U2OS GR-GFP nuclear translocation, laser cytometry, 2 h;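 active = compounds whose dose series gives a full or clear partial fitted curve of increased nuclear translocation; inconclusive = weak partial curve or effect only at the top dose; inactive = no dose-dependent translocation response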
Description: NIH Molecular Libraries Screening Centers Network [MLSCN]
NIH Chemical Genomics Center [NCGC]
The glucocorticoid receptor (GR) Redistribution assay (BioImage) enables the visualization of GR cytoplasmic to nuclear translocation by the use of a GR-GFP fusion. GR is normally cytosolic, however ligands such as dexamethasone, cause nuclear translocation where the protein binds to response elements and interacts with various co-factors to modulate transcription. Because both functional agonists and antagonists can induce nuclear translocation, this assay can detect ligands regardless of their effects on gene expression. GR-GFP expressing U20S cells were used here. Dexamethasone was the positive control for translocation and data normalization. Detection of nuclear translocation was performed in 1536-well plates using the Acumen laser scanning plate cytometer (TTP LabTech). Validation of this assay and a detailed protocol have been described.
NCGC Assay Protocol Summary:
GR-GFP U2OS cells were maintained in DMEM with Glutamax and high glucose, 1% v/v penicillin-streptomycin, and 0.5 mg/mL Geneticin. For cell culture, 10% […] fetal bovine serum (FBS) was used (Invitrogen #26140-079). For cell plating 10% dextran, charcoal-stripped FBS (Hyclone SH30068.03) was used. U2OS cells were trypsin treated, suspended in medium, and passed through a 40 um basket filter. The cells were seeded at 600 cells/5 uL/well into clear-bottom black sided 1536-well plates and incubated for approximately 20 hrs, 37degC, 5%, CO2 in a tissue culture incubator. Twenty-three nL of compound was delivered by pin tool and the plates were incubated as above for 2 hrs. The compounds were tested as a 7-point titration ranging from 46 uM to 0.6 nM. The cells were fixed using the Kalypsys Washer/Dispenser station. The fixing protocol involved aspiration of the cell media, addition of 6 uL/well of PBS, aspiration of PBS, addition of 5uL/well of 100% methanol, aspiration of methanol, and addition of 3 uL/well PBS with 1.5 uM propidium iodide (PI). The plates were read by the Acumen Explorer using a 1 x 8 um scan of the whole well area. PI fluorescence triggered the collection of PI and GFP signals. A nuclei population was defined by a 10 to 100 um width and depth filter that eliminated small and large fluorescent particles. Two subpopulations of nuclei were then defined by peak intensity of GFP fluorescence to obtain translocated and untranslocated objects. The number of translocated objects was used for data normalization.
Keywords: NIH Roadmap, MLSCN, MLI, MLSMR, sOGT, qHTS, NCGC
Potency is the fitted concentration of half-maximal effect.

Chain of Glucocorticoid receptor (Homo sapiens) (P04150 whole entry, looked up): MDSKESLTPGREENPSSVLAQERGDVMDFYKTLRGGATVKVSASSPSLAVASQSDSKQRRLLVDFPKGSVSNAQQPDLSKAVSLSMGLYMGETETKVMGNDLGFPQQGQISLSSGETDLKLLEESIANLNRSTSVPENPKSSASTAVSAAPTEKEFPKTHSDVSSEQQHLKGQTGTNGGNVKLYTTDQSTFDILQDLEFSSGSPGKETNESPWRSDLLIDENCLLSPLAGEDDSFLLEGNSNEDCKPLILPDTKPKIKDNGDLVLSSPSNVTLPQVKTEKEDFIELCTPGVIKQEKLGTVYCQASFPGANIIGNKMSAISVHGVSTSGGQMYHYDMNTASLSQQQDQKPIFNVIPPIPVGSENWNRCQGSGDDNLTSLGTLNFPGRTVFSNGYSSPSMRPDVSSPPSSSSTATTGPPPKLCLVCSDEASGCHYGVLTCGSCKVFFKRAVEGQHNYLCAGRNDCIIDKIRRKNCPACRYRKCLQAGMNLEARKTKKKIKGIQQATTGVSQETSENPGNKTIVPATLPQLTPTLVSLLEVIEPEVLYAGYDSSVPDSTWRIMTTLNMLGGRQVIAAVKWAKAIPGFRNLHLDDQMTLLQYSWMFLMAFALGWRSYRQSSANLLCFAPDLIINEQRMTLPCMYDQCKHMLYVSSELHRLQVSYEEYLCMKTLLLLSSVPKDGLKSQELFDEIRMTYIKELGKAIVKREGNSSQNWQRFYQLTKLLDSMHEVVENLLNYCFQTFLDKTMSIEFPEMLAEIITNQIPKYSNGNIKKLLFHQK

Potency, inactive:
C#C[C@]1(O)CC[C@H]2[C@H]3CCC4=Cc5oncc5C[C@]4(C)[C@@H]3CC[C@]21C > 46 µM, OC[C@H]1NC[C@H](O)[C@@H](O)[C@H]1O > 46 µM, Cc1nc2ccc(NC(=O)Nc3ccnc4cccnc34)cc2o1 > 46 µM, COc1ccc2cccc(N3CCN(CCNC(=O)c4ccc(F)cc4)CC3)c2c1 > 46 µM, Cc1sc(N)c(C(=O)c2cccc(C(F)(F)F)c2)c1C > 46 µM, N[C@@H](C(=O)O)c1ccc(C(=O)O)c(O)c1 > 46 µM, CN(C)CCCSC(=N)N > 20.6 µM and > 46 µM, CC[N+](C)(CC)CCC[n+]1c(-c2ccccc2)c2cc(N)ccc2c2ccc(N)cc21 > 20.6 µM, CSc1nc(N)c2ncn([C@H]3O[C@H](COP(=O)(O)OP(=O)(O)O)[C@@H](O)[C@@H]3O)c2n1 > 46 µM, CCCCC[C@H](O)/C=C/C1=C(CCCCCCC(=O)O)C(=O)CC1 > 20.6 µM, CCCCCCN(CCCCCC)C(=O)Cc1c(-c2ccc(Cl)cc2)[nH]c2ccc(Cl)cc12 > 46 µM, Cc1cccc(/C=C\c2ccccc2)n1 > 46 µM, CC[N+](CC)(CC)CCOc1ccc(/C=C\c2ccccc2)cc1 > 46 µM, C[N+](C)(CCCCCC[N+](C)(C)CCCN1C(=O)c2ccccc2C1=O)CCCN1C(=O)c2ccccc2C1=O > 46 µM, CCCCCCCCCCCCCCCC(=O)NC(C)C > 46 µM, O=S(=O)(NCCCCCCc1ccccc1)c1cccc2c(Cl)cccc12 > 46 µM, C[C@@H](/C=C\c1cccc(Oc2ccc(F)cc2)c1)N(O)C(N)=O > 46 µM, CCOC(=O)C1=C(C)NC(c2ccccc2)=C(C(=O)OCc2ccc([N+](=O)[O-])cc2)[C@@H]1C#Cc1ccccc1 > 46 µM, Cc1c(-c2ccc(Cl)cc2)noc1C1CCN(CCc2ccccc2)CC1 > 46 µM, c1ccc(CN2CCC3(CCc4ccccc43)CC2)cc1 > 46 µM, Cc1nc(N=Nc2cc(S(=O)(=O)O)ccc2S(=O)(=O)O)c(COP(=O)(O)O)c(C=O)c1O > 46 µM, Cc1c(C(=O)NN2CCOCC2)nn(-c2ccc(Cl)cc2Cl)c1-c1ccc(I)cc1 > 46 µM, Cc1c2ccccc2c(CSC(=N)N)c2ccccc12 > 46 µM, O=C1C(=O)N(Cc2ccc(Cl)c(Cl)c2)c2ccccc21 > 46 µM, CC(N)=NCCCC[C@H](N)C(=O)O > 46 µM, NC(N)=Nc1ccc(Cl)cc1 > 46 µM, Cc1noc(NS(=O)(=O)c2cccc3c(N(C)C)cccc23)c1C > 46 µM, N[C@H](C(=O)O)[C@@H]1C[C@@H]1C(=O)O > 46 µM, COc1cc2c(cc1C(F)(F)F)N(C(=O)Nc1cc(F)cc(-c3cccnc3)c1)CC2 > 46 µM, CC(=O)NCCc1c(Cc2ccccc2)[nH]c2ccccc12 > 46 µM, O=C(c1ccccc1)[C@@H]1O[C@H]1c1ccc(-c2ccccc2)cc1 > 46 µM, O=C1CC2(CCCC2)CC(=O)N1CCCCNC[C@H]1COc2ccccc2O1 > 46 µM, COc1cc(-c2ccc(N=Nc3ccc4c(S(=O)(=O)O)cc(S(=O)(=O)O)c(N)c4c3O)c(OC)c2)ccc1N=Nc1ccc2c(S(=O)(=O)O)cc(S(=O)(=O)O)c(N)c2c1O > 20.6 µM and > 46 µM, CC(C)(C)NC[C@H](O)COc1cccc2[nH]c(=O)[nH]c12 > 46 µM, CCCn1c(=O)c2[nH]c(-c3ccccc3)nc2n(CCC)c1=O > 46 µM, CN(C)C/C=C(\c1ccc(Br)cc1)c1cccnc1 > 46 µM and > 20.6 µM, NC1=NCCCC1 > 46 µM, CCCCCC(=O)O[C@H](CC(=O)O)C[N+](C)(C)C > 46 µM, NC1(C(=O)O)CC(C(=O)O)C1 (stereo not given) > 46 µM, NCCNS(=O)(=O)c1cccc2cnccc12 > 46 µM
